Screening results as filed in PubChem.
Sampled rows, rich in hits. Any-hit rate of the full collection: about 3.7%.
HTT cytoprotect: cytoprotection in Huntington HTT-Q103 PC12 cell model; PC12 HTT-Q103 induced, cytoprotection, ATP luminescence, 40 h; Potency, µM (titrated, usually from 56.4 µM), for the others: cytoprotection (ATP increase), actives largely listed as activators; 230,000 compounds, 0.14% hits; AID 1471; further: % of control where 0% means no effect; nearly all actives have a fitted effect of over 45% in size
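Compounds added alongside 100 nM tebufenozide, which induces toxic Q103 huntingtin exon 1-GFP in stable PC12 cells; surviving cells quantified by luminescent ATP measurement. Medium: phenol red-free DMEM, 5% equine and 5% calf serum.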
HttQ103 aggreg: inhibitors of mutant huntingtin aggregate formation in PC12 cells | AID 1688 | 220,000 compounds, 1.1% hits | PC12 HttQ103-GFP aggregates, Acumen cytometry, 40 h | Potency, µM (doses to about 46.1 µM), inactives show at the top dose activity change, negative = inhibition, hits mostly inhibitors; further: on the % scale 0 is the no-effect control and ±100 the full control effect; nearly all actives have a fitted effect of over 60% in size
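Using laser scanning cytometry, GFP-positive aggregates were counted after lysis of PC12 cells induced with 100 nM tebufenozide to express HTT exon 1 Q103–GFP. Compounds were tested in titration.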
Tau fluor counter: counter-screen for tau fibril formation inhibitors; tau K18 P301L Alexa594 fluorescence, heparin fibrillization; Potency, µM (top dose mostly 57.7 µM), inactives show at the top dose activity change, negative = decrease; 280,000 compounds, 0.93% hits; further: on the % scale 0 is the no-effect control and ±100 the full control effect; nearly all actives have a fitted effect of over 55% in size
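Human tau K18 P301L (15 uM unlabeled, 0.24 uM Alexa 594-labeled) in 100 mM sodium acetate pH 7 with 20 uM heparin, 6 hr at 37 C. ThT 30 uM added, 1 hr ambient; Alexa 594 FP and total fluorescence read at 555/632 nm.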
Tau ThT inhib: inhibitors of human tau fibril formation, thioflavin T binding. recombinant tau K18 P301L (four-repeat tau fragment), heparin-induced fibrillization, ThT fluorescence. AID 1460. Potency, µM (doses to about 57.4 µM), for inactives: at the highest dose activity, negative = inhibition, most hits filed as inhibitors. P10636. 270,000 compounds, 2.1% hits; further: on the % scale 0 is the no-effect control and ±100 the full control effect; nearly all actives have a fitted effect of over 55% in size
Target sequence (P10636 561-689 P618L limits assumed): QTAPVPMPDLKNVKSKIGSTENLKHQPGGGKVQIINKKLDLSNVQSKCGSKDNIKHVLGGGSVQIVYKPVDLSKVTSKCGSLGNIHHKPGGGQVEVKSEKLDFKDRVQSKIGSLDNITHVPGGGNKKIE
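Aggregation was driven by heparin (20 uM final) acting on recombinant tau […] bearing P301L in 100 mM sodium acetate pH 7; fibrils were detected with Thioflavin T.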
Tau FP inhib: inhibitors of human tau fibril formation; P10636; K18 P301L tau heparin fibrillization, Alexa594 FP, 6 h; Potency, µM (titrated, usually from 57.7 µM), for inactives: at the highest dose activity, negative = inhibition, hits mostly inhibitors; 280,000 compounds, 0.39% hits; further: on the % scale 0 is the no-effect control and ±100 the full control effect; nearly all actives have a fitted effect of over 55% in size
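Human tau K18 […] P301L fragment, 15 uM unlabeled plus 0.24 uM Alexa 594-labeled tau (final), with compound and 20 uM heparin in 100 mM sodium acetate pH 7; 6 hr at 37 C, then Alexa 594 FP read.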
* marks the source's active call; other numbers are inactive results; ? = inconclusive; · = not tested or not shown; [ ] = dose if it differs, or a comment. The call rests on the fitted dose curve; in most records, active means well fitted curve in the direction sought with a large enough effect; inconclusive means small, poorly fitted or top-dose-only effect, or another doubt; inactive means no such curve, though single readings can be large; an effect the other way counts as inactive or inconclusive. Potency means the concentration at half of the fitted maximal effect.

SMILES	HTT cytoprotect	HttQ103 aggreg	Tau fluor counter	Tau ThT inhib	Tau FP inhib
Cc1ccc(NC(=O)C2=C(c3ccccc3)S(=O)(=O)CCS2(=O)=O)cc1	-133%	5µM*	-29%	28µM*	28µM*
COc1ccc(N(C)C(=O)CCn2cnc3onc(-c4ccc(F)cc4)c3c2=O)c(OC)c1	·	·	-23%	-17%	0%
N[C@@H](CCCCO)C(=O)O	-7%[10 µM]	·	·	·	·
Cc1cc(C2(c3cc(C)c(O)c(C(=O)O)c3)OS(=O)(=O)c3ccccc32)cc(C(=O)O)c1O	-3%[10 µM]	·	·	·	·
O=C(NNC(=O)C1CCN(S(=O)(=O)c2ccc(Cl)cc2)CC1)c1ccc(S(=O)(=O)N2CCCCC2)cc1	10%[10 µM]	25µM*	-6%	0%	-13%
Oc1ccc(Cl)cc1/C=C/c1ccc2cccc(O)c2n1	-9%	12%	25µM*[quencher]	?	?
C=C(C(C)=O)C(O)c1ccccc1 (stereo unspecified)	-26%	·	3%	-12%	8%
N#CCCSC(=S)[C@H]1CCCC1=N	-14%[10 µM]	·	·	·	·
C=CC1=C2C=C(C3CC3)N(Cc3ccccc3)C=C2C(=O)C(C)(OC(=O)c2ccco2)C1=O (stereo unspecified)	-3%[10 µM]	·	-3%[11.6 µM]	-13%[11.5 µM]	6%[11.6 µM]
N#C/C(C(N)=O)=C1/SC=C(c2ccccc2)N1c1ccccc1	-10%[10 µM]	-13%[9.22 µM]	-1%	-6%	-11%
O=C(N/N=C/c1ccccc1Cl)c1n[nH]c2c1CCCC2	-13%[10 µM]	13µM*	17%	9%	-1%
C/C(CC(=O)N1CCCC1)=N\NC(=O)c1cc2ccccc2cc1O	12%[10 µM]	15%[9.22 µM]	?	13µM*	-15%
COc1ccccc1N1C(=O)CC(N(O)c2ccccc2)C1=O (stereo unspecified)	19%[10 µM]	20%[9.22 µM]	-11%	?	6%
CNc1ccc(/C=C(\CCC(=O)O)c2nc3ccccc3s2)cc1[N+](=O)[O-]	-4%[10 µM]	27%	?	3.2µM*	-16%
COc1ccc(OC)c(/C=N/NC(=O)c2cc[n+](CC(=O)c3ccccc3)cc2)c1	-12%	0%	?	11µM*	-7%
COc1ccc(-c2cc(-c3ccccc3)c(C#N)c(SCC(O)CS(=O)(=O)Cc3ccc(Cl)cc3)n2)cc1 (stereo unspecified)	·	·	?	-6%	?
O=C1NC(c2ccccc2)=C(c2ccc3ccccc3n2)C(c2ccncc2)N1 (stereo unspecified)	-24%	?	?	11µM*	-16%
CCOc1ccc2c(c1)[nH]c(=S)n2C	-3%[10 µM]	-16%[9.22 µM]	-12%	-19%	-9%
CCC(=O)OCCNc1cc(Sc2nc3ccccc3[nH]2)c2nonc2c1[N+](=O)[O-]	-39%[10 µM]	?	?	8.9µM*	?
COc1cc(/C=C(\C#N)c2nc3ccccc3o2)ccc1O	0%[10 µM]	4%[9.22 µM]	?	7.9µM*	?
CCOCCn1c(N2CCN(c3ccccc3)CC2)nc2c1c(=O)n(C)c(=O)n2C	2%	-12%	-10%	-14%	2%
COc1c(C)cc(S(=O)(=O)NCCc2c(C)[nH]c3ccccc23)c(C)c1C	·	·	16µM*[quencher]	?	?
Nc1c(C=C2C=CC(=O)C=C2)c(=O)nc2snc(SCc3ccccc3)n12	-4%[10 µM]	11%[9.22 µM]	?	7.9µM*	?
CCOC(=O)c1ccc(NC(=O)C(=O)NCCc2ccc(OC)cc2)cc1	15%[10 µM]	-5%[9.22 µM]	-11%	?	-10%
Cn1cnc2nc(NCCO)nc(NCc3ccccc3)c21	-39%	·	2%	3%	5%
SMILES	HTT cytoprotect	HttQ103 aggreg	Tau fluor counter	Tau ThT inhib	Tau FP inhib
COc1ccc2c(Sc3ccc(Cl)cc3)c(C(=O)N3CCCCC3)[nH]c2c1	·	·	-6%	?	13%
COc1ccc(NC(=O)c2ccc(-c3ccc([N+](=O)[O-])cc3)o2)cc1OC	-1%[10 µM]	2%	11µM*[quencher]	5µM*	6%
c1coc(-c2nc(-c3ccco3)c(-c3ccco3)nc2-c2ccco2)c1	-17%	30%	?	7.9µM*	11µM*
CN1C(=O)/C(=C/c2ccc(-c3ccccc3[N+](=O)[O-])o2)SC1=Nc1ccc(Cl)c(C(=O)O)c1	13%[10 µM]	26%	-14%	14µM*	-11%
CC(C)(C)c1ccc(-c2nc(S(=O)(=O)c3ccccc3)c(N3CCOCC3)o2)cc1	·	·	?	?	6%
COc1ccc(Nc2oc(-c3ccc(COc4ccccc4C)o3)nc2C#N)cc1	·	·	?	-9%	-1%
COc1cccc(NS(=O)(=O)c2ccc3[nH]cc(C(=O)NC(C)c4ccccc4)c(=O)c3c2)c1 (stereo unspecified)	·	·	?	11%	7.9µM*
